Bioassay records deposited in PubChem by National Center for Advancing Translational Sciences (NCATS).
KDM4E inh: JMJD2E (human) inhibition | B2RXH2 | JMJD2E catalytic domain, FDH-coupled NADH fluorescence (FDH is formaldehyde dehydrogenase) | Potency, µM (highest dose often 57.1 µM), without a hit: at the top dose activity change, negative = inhibition, usual class: inhibitors | 230,000 compounds, 1.6% hits | AID 2147; active = well fitted inhibition curve with a large enough effect, not every such curve was filed as active; inconclusive = small, poorly fitted or top-dose-only effect, or another doubt; inactive = no such curve, though single readings can be large or run the other way;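 also: potency is read from the fitted curve at half-maximal effect; 0% = wells with enzyme and -100% = buffer wells without enzyme; nearly all actives have a fitted effect of over 50% in size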
Target sequence (B2RXH2 1-337 limits assumed): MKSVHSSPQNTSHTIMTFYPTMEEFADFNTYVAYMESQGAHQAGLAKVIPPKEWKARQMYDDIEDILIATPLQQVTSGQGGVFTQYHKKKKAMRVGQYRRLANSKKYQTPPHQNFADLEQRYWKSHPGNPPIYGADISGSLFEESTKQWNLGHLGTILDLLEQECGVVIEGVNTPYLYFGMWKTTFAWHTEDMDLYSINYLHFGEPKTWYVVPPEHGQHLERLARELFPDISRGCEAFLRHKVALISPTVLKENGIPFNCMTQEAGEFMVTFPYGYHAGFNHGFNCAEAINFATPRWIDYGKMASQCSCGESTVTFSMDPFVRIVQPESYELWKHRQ
RGS12 GoLoco inh: blocks human Gai1 binding to RGS12 GoLoco peptide, red readout. Gai1:RGS12 GoLoco peptide FP, rhodamine, 10 min. Potency, µM (highest dose often 61.6 µM), without a hit: top-dose activity, negative = inhibition, hits mostly inhibitors. 230,000 compounds, 0.44% hits. AID 880; active = well fitted inhibition curve with a large enough effect, not every such curve was filed as active; inactive = no such curve, though single readings can be large or run the other way; also: potency is read from the fitted curve at half-maximal effect; nearly all actives have a fitted effect of over 30% in size
Target sequence (P63096 whole entry, looked up): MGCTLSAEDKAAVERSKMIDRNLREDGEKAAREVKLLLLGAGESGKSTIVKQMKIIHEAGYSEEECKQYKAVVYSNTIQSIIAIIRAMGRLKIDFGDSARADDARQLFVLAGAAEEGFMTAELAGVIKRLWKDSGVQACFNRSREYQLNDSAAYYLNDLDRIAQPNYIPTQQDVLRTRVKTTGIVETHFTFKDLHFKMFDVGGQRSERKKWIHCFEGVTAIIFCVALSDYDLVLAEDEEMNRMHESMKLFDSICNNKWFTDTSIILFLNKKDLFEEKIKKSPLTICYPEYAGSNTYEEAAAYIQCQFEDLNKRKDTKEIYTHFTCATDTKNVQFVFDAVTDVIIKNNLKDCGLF
FBPA coupling cs: coupling enzyme interference in Giardia aldolase counter-screen. coupling enzyme system counterscreen, AmpLite Red fluorescence. activity change, negative = inhibition, % at 58.2 µM, hits read low. 290,000 compounds, 0.67% hits. AID 2472; in the data active = activity change below about -30%
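First, compound is pin-transferred into glyceraldehyde-3-phosphate coupling-enzyme reagent at 57.5 uM final and held 10 min at RT. Next, substrate, coupling system and AmpLite Red are added. After 20 min RT, fluorescence (525/598 nm) is read.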
ALDH1A1 block: ALDH1A1 (human) enzyme inhibition; Potency, µM (top dose mostly 75.3 µM), inactives show at the top dose activity, negative = inhibition, actives largely listed as inhibitors; P00352; Purified ALDH1A1, NADH fluorescence, propionaldehyde substrate; 220,000 compounds, 7.3% hits; AID 1030; active = well fitted inhibition curve with a large enough effect, not every such curve was filed as active; inconclusive = small, poorly fitted or top-dose-only effect, or another doubt; inactive = no such curve, though single readings can be large or run the other way;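 also: potency is read from the fitted curve at half-maximal effect; plate controls were no enzyme wells and a reference inhibitor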
Sfp inh: blocks B. subtilis Sfp PPTase activity. Q9F4F7. Biochemical Sfp PPTase activity, qHTS. Potency, µM, inactives show largest response in the series, negative = inhibition, usual class: inhibitors. 310,000 compounds, 3.5% hits. AID 1490;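 also: the enzyme is Sfp with the accession as filed and its product quenches rhodamine fluorescence; potency is read from the fitted curve at half-maximal effect; 0% = enzyme reaction without inhibitor and -100% = no enzyme wells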
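After 15 min at room temperature with compound, 15 nM Sfp received 5 uM rhodamine-CoA plus 12.5 uM BHQ-2-ybbR (50 mM Hepes pH 7.6, 10 mM MgCl2). Rate came from the fluorescence difference over 30 min, ex 525/em 598 nm.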
NPSR antag: neuropeptide S receptor (human) antagonism, cAMP; Q6W5P4; CHO-NPSR cells, cAMP TR-FRET, antagonist mode; Potency, µM (series often up to 38.3 µM), for the others: at the highest dose activity change, negative = inhibition, most hits filed as inhibitors; 220,000 compounds, 1% hits; AID 1461; also: potency is read from the fitted curve at half-maximal effect; nearly all actives have a fitted effect of over 50% in size
Starred values were filed as active, the others as inactive; ? = inconclusive; / = no result shown; [ ] = remark or other dose. Rows were chosen to be rich in hits. Some 8.5% of all compounds tested hit in one or more screens of this group. Unless noted, calls follow the shape of the dose curve; as a rule, active = well fitted curve in the direction sought with a large enough effect; inconclusive = small, poorly fitted or top-dose-only effect, or another doubt; inactive = no such curve, though single readings can be large; an effect the other way counts as inactive or inconclusive. Unless noted, % is scaled to controls: 0 for no effect and ±100 for the full control effect.

SMILES | KDM4E inh | RGS12 GoLoco inh | FBPA coupling cs | ALDH1A1 block | Sfp inh | NPSR antag
O=C1CC(/C=C/c2ccc([N+](=O)[O-])cc2)=Nc2ccccc2N1 | ? | 9% | -5 | ? | 22µM* | 16%
COc1ccc(C(=O)NC(=S)Nc2ccc(N3CCOCC3)cc2)cc1Cl | / | / | -1 | / | -5% | /
COc1ccccc1N(C)S(=O)(=O)c1ccc(Cl)c(C(=O)OCc2c(C)noc2C)c1 | 2% | 3% | 2 | -6% | 0% | -39%
COc1ccc(S(=O)(=O)n2[nH]c(=O)c(CCO)c2C)c([N+](=O)[O-])c1 | -18% | 6% | 5 | ? | 6% | -16%
CCOc1ccc(S(=O)(=O)NC(C)C(=O)NCc2cccnc2)cc1 (stereo not drawn) | / | / | 1 | / | 0% | /
CCCCCCCCCCS(=O)(=O)N/N=C/c1ccc(O)cc1 | -3% | -18% | 1 | 13µM* | 14% | 8%[46.1 µM]
Cc1ccc(-c2nc(CS(=O)CC(=O)N3CCN(c4ccc(F)cc4)CC3)c(C)o2)cc1 (stereo not drawn) | / | / | / | / | 4% | /
COc1ccccc1Nc1nc(C)cs1 | 6% | 0% | 0 | 18µM* | 45µM* | -3%[46.1 µM]
O=C(COc1ccc(S(=O)(=O)N2CCCC2)cc1Cl)N1CCN(c2ccccc2)CC1 | 4% | 2% | 1 | 18µM* | -10% | -5%[46.1 µM]
COc1cccc(CC(=O)N[C@@H](CCSC)c2nc3ccccc3[nH]2)c1 | 1% | 8% | 1 | ? | -2% | -2%
O=C(CSc1nc2[nH]ncc2c(=O)n1-c1ccccc1)NCCc1ccccc1 | 11% | -6% | 1 | ? | 18% | -4%
Cn1ccnc1SCC(=O)Nc1ccc2c(c1)OCO2 | -16% | 38% | 1 | 14µM* | -11% | 2%
COc1ccc(CCNc2cc(N3CCN(C(=O)c4ccccc4F)CC3)ccc2[N+](=O)[O-])cc1OC | 10% | -12% | 4 | 2.5µM* | 4% | -2%[46.1 µM]
CCOc1cccc(C(=O)Nc2ccc(N3CCN(S(C)(=O)=O)CC3)cc2)c1 | 6% | -7% | -2 | 22% | 18% | ?
Cc1ccc(S(=O)(=O)N2CCOC2CNC(=O)C(=O)NCc2ccc(Cl)cc2)cc1 (stereo not drawn) | / | / | / | / | 9% | /
Cn1ccnc1C(O)(c1ccccc1)c1ccccc1 | 0% | 9% | 0 | 14% | -22% | -18%
CCC1CCC2(CC1)NC(CO)(CO)CO2 (stereo not drawn) | 7% | 4% | -1 | 3% | 15% | 2%[46.1 µM]
Cc1cc(C)c(O)c(N)c1 | 16µM* | -1% | -16 | 25µM* | 20µM* | -4%
O=C(O)C1OC(Oc2cc3oc(-c4ccccc4)cc(=O)c3c(O)c2O)C(O)C(O)C1O (stereo not drawn) | 2% | -21% | -13 | ? | 8.9µM* | -6%
CN1C(=O)CC(Sc2ccccc2C(=O)O)C1=O (stereo not drawn) | -9% | -13% | 3 | -15% | 9% | 1%[46.1 µM]
Cc1ccc(OC(=O)c2ccc(N3CCOCC3)c([N+](=O)[O-])c2)cc1 | -6% | 4% | 0 | 7.1µM* | -12% | -18%[46.1 µM]
CC(C)(C)C1CCc2c(sc3c2C(=O)NC(c2ccco2)N3)C1 (stereo not drawn) | ? | 45% | 1 | ? | 56µM* | -13%[46.1 µM]
COc1ccc(C(=O)Sc2nncc3ccccc23)cc1 | -23% | -6% | 0 | ? | 50µM* | -3%
Cn1cnc2cc(NC(=O)c3ccco3)ccc21 | -5% | 10% | 1 | -64% | 16% | -12%[46.1 µM]
COc1ccc(C(c2c(C)[nH]n(C(N)=S)c2=O)C(C#N)C#N)cc1 (stereo not drawn) | -8% | -3% | -1 | 13µM* | ? | ?
SMILES | KDM4E inh | RGS12 GoLoco inh | FBPA coupling cs | ALDH1A1 block | Sfp inh | NPSR antag
O=C(NCCCN1CCOCC1)c1ccc(Sc2cccc(Cl)c2)c([N+](=O)[O-])c1 | -2% | 1% | 1 | 12% | -12% | 0%
O=C(CSc1nnc(-c2ccc(O)cc2)n1Cc1ccco1)c1cccs1 | -5% | 40% | 0 | 14µM* | ? | -16%[46.1 µM]
O=C(NCCCN1CCOCC1)c1sc2ccccc2c1Cl | 1% | 5% | 0 | -21% | 11% | -20%
CCCn1c(SCC(=O)Nc2ccc(OC)cc2)nnc1-c1ccncc1 | -7% | -2% | -1 | 5% | 12% | -5%[46.1 µM]
O=C(C1=C[C@H](C2CC2)C[C@H](OCCCCO)O1)N1CCOCC1 | -12% | -2% | 0 | ? | -8% | -5%
C=CCSc1nc2ccccc2n1C(=O)/C=C/c1cc(OC)c(OC)c(OC)c1 | -7% | 7% | 7 | ? | -15% | 2.5µM*
O=C(c1ccc2c(=O)n(Cc3ccco3)c(=S)[nH]c2c1)N1CCN(Cc2ccccc2)CC1 | -4% | 7% | 2 | ? | 9% | -20%[46.1 µM]
NC(=O)c1nsc(C(=O)N(Cc2ccccc2Cl)C(C(=O)NCC2CCCO2)c2ccc(O)cc2)c1N (stereo not drawn) | / | / | 0 | / | -1% | /
CCOc1ccc(NC(=S)C(C#N)=C2N(C)c3ccccc3N2C)cc1 | -3% | -1% | 0 | ? | -16% | 8%
COc1cc(NC(=O)C2=C(N3CCOCC3)/C(=C\c3ccc(N(C)C)cc3)CCC2)cc(OC)c1OC | ? | -1% | -5 | 18µM* | -20% | 2%
CCOC(=O)C(Oc1ccc(=O)n(-c2ccccc2)n1)C(C)=O (stereo not drawn) | 4% | -9% | 4 | 18µM* | 7% | ?
Cc1cccc(C(=O)N[C@H](C(=O)NCCc2ccc(Cl)cc2)C(C)C)c1 | / | / | -1 | / | 11% | /
COC(=O)c1ccc(C(=O)OC)c(NC(=O)C2CC2)c1 | ? | 10% | 3 | ? | 10% | 16%
CCOC(=O)N1CCN(S(=O)(=O)c2ccc(OC)c(C(=O)N3CCCCC3)c2)CC1 | / | / | 1 | / | -6% | /
N#Cc1c(Nc2ccccc2)sc(C(=O)c2ccccc2)c1N | 1% | 74% | 3 | 13µM* | -18% | -24%[46.1 µM]
CC(=O)N(C1CC(C)C(C#N)(C#N)C1(C#N)C#N)N(C)C (stereo not drawn) | -7% | -28% | -2 | ? | 10µM* | -49%
O=[N+]([O-])c1ccc(N2CCN(CCOCCO)CC2)c([N+](=O)[O-])c1 | 10µM* | -7% | 0 | ? | -22% | -19%
NCCn1c(-c2ccccc2)cc(C(=O)O)c1-c1ccccc1F | ? | 8% | 6 | ? | -7% | 7%
COc1ccc(-c2ccc(C(c3c(C)[nH][nH]c3=O)c3c(C)[nH][nH]c3=O)o2)c([N+](=O)[O-])c1 | 38% | -5% | -49* | 10µM* | 20µM* | -4%
CCCCn1c(SCc2ccc(C(=O)OC)o2)nc2cc(S(N)(=O)=O)ccc21 | -21% | 10% | -10 | 25µM* | 56µM* | -22%[46.1 µM]
S=c1[nH]nc(-c2cc(-c3ccccc3)n[nH]2)n1/N=C/C=C/c1ccco1 | ? | 11% | -3 | ? | 16µM* | 28%
CCC1CCc2c(sc(NC(=O)c3ccco3)c2C(N)=O)C1 (stereo not drawn) | ? | 13% | 4 | -11% | -6% | -12%[46.1 µM]
Cc1occc1-c1nnc(SCC(=O)c2ccc(F)cc2)o1 | -1% | 13% | 3 | 32µM* | -1% | -19%[46.1 µM]
CCc1cccc(NC(=O)CSCc2cc(=O)[nH][nH]2)c1 | -6% | 7% | -1 | -6% | -2% | 3%[46.1 µM]
O=C(COC(=O)C1CCN(S(=O)(=O)c2cccs2)CC1)c1ccc2c(c1)OCCO2 | -1% | 3% | -1 | 2% | -1% | -10%[46.1 µM]
COc1cc(N(C)C)cc(CN(C)CCc2ccc([N+](=O)[O-])cc2)c1O | / | / | -54* | / | ? | /
O=C(Cn1cnc([N+](=O)[O-])n1)N/N=C/c1ccccc1O | 25µM* | -1% | 2 | 3% | 27% | 11%[46.1 µM]
O=C(CCc1ccccc1)c1ccc2c(c1)OCCCO2 | -4% | -1% | 1 | ? | -10% | -8%[46.1 µM]
